# ChEMBL document CHEMBL4513216, “Probing the Open Global Health Chemical Diversity Library for Multistage-Active Starting Points for Next-Generation Antimalarials” (ACS Infect Dis, 2020)
# The whole screen tested about 69,000 compounds, of which about 8,600 (12%) showed an effect of 50% or more. The entries come from a sample that favours strong results as a whole.
# System: Plasmodium berghei
# Assay: Screen against P. berghei liver stage (PbLuc), transformed with Luciferase, at 10uM
# Type: functional, HepG2
# Conditions: tested at 10 uM
row,SMILES,INHIBITION
1,Cc1cc2nc(SCC(=O)N3CCCC3)n(C)c(=O)c2[nH]1,19.3%
2,NC(=O)c1cc(C2CCCN(C(=O)CCc3ccsc3)C2)n[nH]1 (stereo unspecified),56.6%
3,CC(C)Oc1ccc(C(=O)N2CCC(Nc3cccnn3)CC2)cn1,-73.2%
4,COCC(C)NC(=O)c1cn(C(C)C)cc2c(=O)[nH]nc1-2 (stereo unspecified),22%
5,Cc1ccc(CN(C)C(=O)CN2CCOC(Cn3cccn3)C2)o1 (stereo unspecified),11.6%
6,Cc1ccsc1CN1C[C@@H]2COC[C@]2(COCC(=O)N(C)C)C1,-4.32%
7,CCc1nnc(Nc2cccc(C3CCN(S(=O)(=O)N(C)C)CC3)n2)s1,53.2%
8,Cc1ccccc1C1CN(c2cnn(C)c(=O)c2Cl)CCO1 (stereo unspecified),-3.35%
9,O=C1CCC2(CCCN(C(=O)NCc3ccccc3)CC2)N1 (stereo unspecified),8.74%
10,O=C(NCCc1cccs1)NC1CCN(c2ncccn2)CC1,-89%
11,CC(C)CC(=O)N1CCc2nc(N3CCOCC3)nc(NC(C)C)c2C1,52.9%
12,CN1CCc2c(C#N)c(NCC3CCCO3)n3cnnc3c2C1 (stereo unspecified),-1.45%
13,Cc1c(CN2CCCC2c2cncc(CN3CCCC3)n2)cnn1C (stereo unspecified),12.9%
14,CC(C)(C)c1nc(CN(Cc2cccs2)CC2CCCO2)no1 (stereo unspecified),11.2%
15,COc1ccc(CNCc2cn(C)nc2C)cc1,24.8%
16,Cc1cnn(C2CCCN(C(=O)c3ccc(NC4CC4)nc3)C2)c1 (stereo unspecified),-22.9%
17,O=C(c1cccnc1)N1CC[C@H](OCC2CC2)[C@@H]1Cc1cccnc1,34.8%
18,CCn1ncc2c1CN(CCc1cccc(Cl)c1)CC2COC (stereo unspecified),59.3%
19,CC(C)c1ocnc1C(=O)N1CCC(=O)Nc2cccnc21,4.13%
20,CCOCc1ncn2c1CN(C(=O)Nc1ccc(CC)cc1)CC2,-9.26%
21,Cc1csc(NC(=O)Cn2nc(C)ccc2=O)n1,37.8%
22,CCC[C@H]1CN(Cc2cc(C#N)n(C)c2C)C[C@@H]1N(C)C,73.6%

row,SMILES,INHIBITION
1,O=C(CN1CCCc2cc(F)cc(F)c21)Nc1ccc(Br)cn1,-5.57%
2,Fc1ccc([C@@H]2COC[C@H]2NCc2cccc(F)c2)cc1,20.2%
3,COc1ncccc1CN1C[C@H]2C[C@@H](C(=O)NCC3CC3)N(C)[C@H]2C1,29.7%
4,CCc1ccc(S(=O)(=O)N2Cc3c(CN(C)C)nn(C)c3C2)cc1,72%
5,Cc1cnc(CN(Cc2cccc(O)c2)CC2CC2)cn1,65.9%
6,COc1ccccc1CN1C(=O)O[C@@H]2CN(CC3CC3)C[C@@H]21,-0.613%
7,CC(NC(=O)C1CCCC1)c1nncn1C(C)C (stereo unspecified),52.2%
8,COc1ccc(CNC(=O)NC(C)(CO)C2CC2)c(C(F)(F)F)c1 (stereo unspecified),17.8%
9,CN(C)C(=O)C1CCN(C(=O)c2c[nH]c3cc(Cl)ccc23)CC1,-32.2%
10,COCCN1C[C@@H]2CN(Cc3ccsc3)CCC[C@]2(C(=O)O)C1,3.47%
11,COCCN1CCN(S(=O)(=O)C2CC2)Cc2ccc(C)nc21,0.804%
12,COc1ccc(F)c(-c2nccn2CCN2CCCC2)c1,18.2%
13,CCc1nn(C)c(Cl)c1CN1C[C@H](NC(=O)CCO)[C@@H](C(C)C)C1,14.8%
14,COc1ccc(C(=O)N2CCCC(n3nc(C)nc3C)C2)c(OC)c1 (stereo unspecified),52.3%
15,COc1ccccc1CNC(=O)CN(C)C(C)c1ccon1 (stereo unspecified),-13.6%
16,O=C(CCNS(=O)(=O)c1ccc(F)c(F)c1)NCc1ccoc1,35.4%
17,CC(=O)N[C@@H]1CN(c2nc(CO)cs2)C[C@H]1c1ccc(C)o1,65.6%
18,c1cnnc(N2CCCC(NCc3nc(-c4ccco4)no3)C2)c1 (stereo unspecified),55.5%
19,O=C1NCC(C(=O)NCc2ccccc2CN2CCOCC2)N1 (stereo unspecified),15.2%
20,c1cc(COc2ccc(CNC3CCc4ncnn4C3)cc2)ccn1 (stereo unspecified),-1.76%
21,O=C(C1CC1)N1CCN(C(=O)C2CC(=O)N(c3ccccc3Br)C2)CC1 (stereo unspecified),-56.4%
22,CC(C)(C)c1nc(CN2CCCC(c3noc(C4CC4)n3)C2)no1 (stereo unspecified),-41.1%

row,SMILES,INHIBITION
1,Oc1nc(N2CCOCC2)nc2c1CCN(Cc1ccccc1)CC2,35.2%
2,O=C(NCCC(=O)N1CCCc2ccccc21)c1cc(F)cc(F)c1,-19.9%
3,CCCN1CCCN(c2ncccc2C(=O)N2CCCCC2)CC1,25.1%
4,Cc1cc2n(n1)CC(CNC1CCN(Cc3ccncc3)CC1)CN2 (stereo unspecified),16.1%
5,CC(=O)N[C@@H]1CN(C(=O)Cc2coc3cc(C)ccc23)C[C@H]1O,-5.8%
6,O=C(c1cncc(NCC2COc3ccccc3C2)n1)N1CCOCC1 (stereo unspecified),3.13%
7,Cc1ccc(N2CCC3(CCN(C(=O)c4ccsc4)C3)CC2)nn1,36.4%
8,Cc1ccnc(N2Cc3cnn(Cc4ccc(F)cc4)c3C2)n1,39.1%
9,c1ccc(CCN2CCn3cc(Cn4cccn4)nc3C2)cc1,24.9%
10,CCOC(=O)C1(Cc2cccc(OC)c2)CCCN(Cc2ncc[nH]2)C1 (stereo unspecified),41.2%
11,Cn1c(CCNc2nccnc2C#N)nc2ccc(F)cc21,67.3%
12,O=c1cc(N2CCCCC2)cnn1CC(O)C(F)(F)F (stereo unspecified),-29.1%
13,O=C(CN1CCOc2ccccc2C1)NCc1cc2n(n1)CCNC2,21.7%
14,CC(C)CN1CCC2(CCN(Cc3ccoc3)CC2)C1=O,50.7%
15,COCCN1CCC2(CC1)CC(NC(=O)C(C)C)c1ccccc1O2 (stereo unspecified),55.5%
16,CNc1nc(C2CCCN(C(=O)CNC(C)=O)C2)nc2c1CN(C)CC2 (stereo unspecified),42.4%
17,O=C(O)c1ccccc1-c1cnc(Cn2c(=O)cc[nH]c2=O)s1,22%
18,Cc1nc[nH]c1CN1C[C@H]2CC[C@@H](C1)N(C(=O)CCc1cnn(C)c1)C2,40.1%
19,c1ccc(Oc2ncccc2CNCc2ccccn2)cc1,19.7%
20,COCCN(CC1CC1)c1nc(CCN)nc2sc(C)c(C)c12,65.3%
21,CNC(=O)C1CCC2(CCN(c3ncc(C)cn3)CC2)CO1 (stereo unspecified),11.3%
22,CCc1ccccc1Nc1noc2c1CN(C(=O)C1CCCO1)CC2 (stereo unspecified),-9.32%
